tested on: Vero E6 infected with SARS-CoV-2; assay: SARS-CoV-2 infection rate relative to infected DMSO; higher = more infection, active = 60 or less; details: 24 h

SMILES	SARS-CoV-2 infection rate
Nc1ccc(S(=O)(=O)Nc2ccc(Cl)nn2)cc1 [sulfachlorpyridazine] (10 µM)	108% (inactive)
Oc1ccc2ccccc2c1 [beta-naphthol] (10 µM)	111% (inactive)
Nc1nc(-c2nn(Cc3ccccc3F)c3ncccc23)ncc1C1CC1 (0.833333 µM)	102% (inactive)
COc1ccc(Cl)cc1NC(=O)Nc1cc(C)nc2ccccc12 (10 µM)	96.5% (inactive)
CC(C)NCC(O)COc1cccc2[nH]c3ccccc3c12 (stereo not given) [carazolol] (10 µM)	91.5% (inactive)
Oc1cccc(-c2nc(N3CCOCC3)c3oc4ncccc4c3n2)c1 (10 µM)	118% (inactive)
Nc1ccn(C[C@@H](CO)OCP(=O)(O)O)c(=O)n1 [cidofovir] (10 µM)	108% (inactive)
CC1(C)S[C@@H]2[C@H](NC(=O)[C@H](N)c3ccc(O)cc3)C(=O)N2[C@H]1C(=O)O [amoxicillin] (10 µM)	102% (inactive)
O=C(O)c1ccc(-c2ccc3cc(O)c(C45CC6CC(CC(C6)C4)C5)cc3c2)cc1 (10 µM)	106% (inactive)
Cc1onc(-c2ccccc2)c1-c1ccc(S(N)(=O)=O)cc1 [valdecoxib] (10 µM)	98.5% (inactive)
OCc1c[nH]c2ccccc12 [indole-3-carbinol] (10 µM)	94.5% (inactive)
N[C@H](Cc1ccccc1)C(=O)O [D-phenylalanine] (10 µM)	104% (inactive)
Cc1cc(OCc2nnc(SC3CCCC3)n2-c2cccnc2)ccc1-c1ccc(S(C)(=O)=O)cc1 (0.833333 µM)	100% (inactive)
FC(F)(F)c1cc(NC(=S)Nc2ccc(Br)cc2-c2nnn[nH]2)cc(C(F)(F)F)c1 (10 µM)	98% (inactive)
N=C(N)S/C=C\C(=O)O (10 µM)	108% (inactive)
CCc1nc(C(N)=O)c(Nc2ccc(N3CCC(N4CCN(C)CC4)CC3)c(OC)c2)nc1NC1CCOCC1 [gilteritinib] (0.833333 µM)	91.5% (inactive)
C[N+]12CCC(CC1)C(OC(=O)C(O)(c1ccccc1)c1ccccc1)C2 (stereo not given) [clidinium] (10 µM)	95% (inactive)
Cn1cc(-c2ccncc2)c(-c2ccc(OCc3ccc4ccccc4n3)cc2)n1 (10 µM)	8% (active)
Cc1ccc(O)c([C@H](CCN(C(C)C)C(C)C)c2ccccc2)c1 [tolterodine] (10 µM)	77.5% (inactive)
Fc1ccccc1CNCc1ccc(-c2ccnc3[nH]ccc23)cc1 (10 µM)	116% (inactive)

SMILES	SARS-CoV-2 infection rate
Cc1cc(=O)[nH]c(=S)[nH]1 [methylthiouracil] (10 µM)	104% (inactive)
CCn1c(-c2nonc2N)nc2cncc(C(=O)N3CC[C@H](N)C3)c21 (0.833333 µM)	87% (inactive)
O=C(O)Cc1sc(-c2ccccc2)nc1-c1ccc(Cl)cc1 [fentiazac] (10 µM)	100% (inactive)
OCCN1CCN(CC/C=C2/c3ccccc3Sc3ccc(C(F)(F)F)cc32)CC1 [flupentixol] (10 µM)	79% (inactive)
C[C@H](CCC(=O)O)[C@H]1CC[C@H]2[C@@H]3C[C@H](O)[C@@H]4C[C@H](O)CC[C@]4(C)[C@H]3CC[C@]12C [Hyodeoxycholic acid (HDCA)] (10 µM)	102% (inactive)
Cc1nc2ccccn2c(=O)c1CCN1CCC(C(=O)c2ccc(F)cc2)CC1 [pirenperone] (10 µM)	108% (inactive)
O=C1NCCc2[nH]c(-c3ccncc3)cc21 (0.833333 µM)	106% (inactive)
CC(C)(C)Nc1nc(Nc2ccc(C(N)=O)cc2)cc(N)c1C#N (0.833333 µM)	106% (inactive)
NCC1(CC(=O)O)CCCCC1 [gabapentin] (10 µM)	109% (inactive)
CCN1CCN(C(=O)N[C@@H](C(=O)N[C@@H]2C(=O)N3[C@@H]2SC(C)(C)[C@@H]3C(=O)O)c2ccccc2)C(=O)C1=O [piperacillin] (10 µM)	96% (inactive)
COC(c1ccccc1)(c1ccccc1)[C@H](Oc1nc(C)cc(C)n1)C(=O)O [ambrisentan] (10 µM)	104% (inactive)
COC[C@@H](c1ccc(C(F)(F)F)cc1)N1CCN(C2(C)CCN(C(=O)c3c(C)ncnc3C)CC2)C[C@@H]1C [vicriviroc] (10 µM)	100% (inactive)
N=C(N)Nc1ccc(C(=O)Oc2ccc3cc(C(=N)N)ccc3c2)cc1 [nafamostat] (10 µM)	108% (inactive)
COc1ccc2cc1Oc1cc3c(cc1OC)CC[N+](C)(C)[C@H]3Cc1ccc(cc1)Oc1c(OC)c(OC)cc3c1[C@@H](C2)[N+](C)(C)CC3 [metocurine] (10 µM)	104% (inactive)
Cc1ccccc1C(=O)c1ccc(Nc2ccc(Br)cc2N)cc1Cl (10 µM)	102% (inactive)
Cc1ccc(C(=O)C(C)CN2CCCCC2)cc1 (stereo not given) [tolperisone] (10 µM)	83.5% (inactive)
C[C@H]1NC(=O)NC1=O [5-methylhydantoin-(D)] (10 µM)	102% (inactive)
CC(C)(C)[C@H]1CC[C@H](CC2=C(O)C(=O)c3ccccc3C2=O)CC1 [buparvaquone] (0.833333 µM)	94% (inactive)
O=[N+]([O-])c1cc(Cl)ccc1S(=O)(=O)N1CCN(Cc2ccccc2)CC1 (10 µM)	112% (inactive)
N=C(N)c1ccc(/C=C/c2ccc(C(=N)N)cc2O)cc1 [hydroxystilbamidine] (10 µM)	109% (inactive)
